The text below walks through data of publication PMC4081100, “A DNA-binding-site landscape and regulatory network analysis for NAC transcription factors in Arabidopsis thaliana”.

Assay in all cases: universal protein binding microarray (PBM); transcription factors of Arabidopsis thaliana; high values mean tight binding
The target in one assay is T1, GST-ANAC092(1-176) (Arabidopsis thaliana, UniProt Q9FKA0 1-176).
T1 sequence: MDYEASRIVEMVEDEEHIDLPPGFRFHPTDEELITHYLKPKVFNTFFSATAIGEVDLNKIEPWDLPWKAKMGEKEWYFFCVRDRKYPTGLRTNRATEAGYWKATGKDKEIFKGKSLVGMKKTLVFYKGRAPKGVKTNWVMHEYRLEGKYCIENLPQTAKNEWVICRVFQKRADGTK
The conditions noted are these: protein: recombinant; tags: GST; chain copies: 2; dsDNA, one strand shown. Summed up: (§1)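 Protein amounts were determined by A280 or anti-GST western blot after glutathione–Sepharose 4B purification of GST-tagged proteins induced in cells, with zinc acetate included for zinc-finger proteins. Duplicate runs at 200 to 500 nM final were done on custom all-10-mer Agilent 4 × 180K arrays made double-stranded by primer extension. The normalised enrichment score (E-score) over gapped and ungapped 8-mers is the measure of binding.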

A further assay addresses GST-NTL6(1-168) (Arabidopsis thaliana, UniProt Q9SCK6 1-168). Conditions: protein: recombinant; tags: GST; chain copies: 2; dsDNA, one strand shown. The essentials:
as §1

A further assay concerns the target T2, GST-ANAC019 NAC domain (Arabidopsis thaliana, UniProt Q9C932 14-162).
T2 sequence: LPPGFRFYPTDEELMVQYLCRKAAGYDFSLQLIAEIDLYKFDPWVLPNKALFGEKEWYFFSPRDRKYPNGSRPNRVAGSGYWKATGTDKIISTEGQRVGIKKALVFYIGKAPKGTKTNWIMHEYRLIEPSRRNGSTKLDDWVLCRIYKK
Conditions: protein: recombinant; tags: GST; chain copies: 2; dsDNA, one strand shown. Summed up: as §1

A further assay has as its target T3, GST-ANAC055(1-171) (Arabidopsis thaliana, UniProt Q9LDY8 1-171).
T3 sequence: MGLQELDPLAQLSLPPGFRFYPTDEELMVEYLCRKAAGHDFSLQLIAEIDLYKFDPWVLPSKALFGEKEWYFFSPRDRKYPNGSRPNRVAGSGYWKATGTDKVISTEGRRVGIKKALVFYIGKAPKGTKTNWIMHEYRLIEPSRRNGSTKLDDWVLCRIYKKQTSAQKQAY
The conditions noted are these: protein: recombinant; tags: GST; chain copies: 2; dsDNA, one strand shown. The essentials:
as §1

The target in a further assay is T4, GST-ATAF1 NAC domain (Arabidopsis thaliana, UniProt Q39013 7-158).
T4 sequence: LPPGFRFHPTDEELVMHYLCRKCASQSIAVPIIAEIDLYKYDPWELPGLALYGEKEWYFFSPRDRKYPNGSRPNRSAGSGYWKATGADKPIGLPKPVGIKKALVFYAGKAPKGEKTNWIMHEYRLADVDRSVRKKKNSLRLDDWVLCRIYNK
Conditions: protein: recombinant; tags: GST; chain copies: 2; dsDNA, one strand shown. The essentials: as §1

The target of assay [1] is T5, GST-ANAC092(1-285) full length (Arabidopsis thaliana, UniProt Q9FKA0 1-285).
T5 sequence: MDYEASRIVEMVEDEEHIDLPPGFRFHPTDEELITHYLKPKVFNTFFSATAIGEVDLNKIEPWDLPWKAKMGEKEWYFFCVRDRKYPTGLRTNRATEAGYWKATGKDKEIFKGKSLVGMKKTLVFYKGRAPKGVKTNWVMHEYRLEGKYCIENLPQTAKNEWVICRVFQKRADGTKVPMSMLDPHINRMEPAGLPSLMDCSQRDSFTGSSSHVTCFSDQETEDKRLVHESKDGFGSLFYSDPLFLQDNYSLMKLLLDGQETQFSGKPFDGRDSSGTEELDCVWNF
The conditions noted are these: protein: recombinant; tags: GST; chain copies: 2; dsDNA, one strand shown. The essentials: as §1

Another assay deals with T6, GST-NST2(1-184) (Arabidopsis thaliana, UniProt Q9M274 1-184).
T6 sequence: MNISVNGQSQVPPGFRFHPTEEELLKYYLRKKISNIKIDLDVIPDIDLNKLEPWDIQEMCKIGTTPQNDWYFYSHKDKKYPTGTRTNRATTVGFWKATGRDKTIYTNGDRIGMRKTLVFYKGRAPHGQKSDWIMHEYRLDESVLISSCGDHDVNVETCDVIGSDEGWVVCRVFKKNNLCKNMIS
Conditions: protein: recombinant; tags: GST; chain copies: 2; dsDNA, one strand shown. The essentials: as §1

For another assay, the target named is T7, GST-NTL8 NAC domain (Arabidopsis thaliana, UniProt Q9XIN7 14-156).
T7 sequence: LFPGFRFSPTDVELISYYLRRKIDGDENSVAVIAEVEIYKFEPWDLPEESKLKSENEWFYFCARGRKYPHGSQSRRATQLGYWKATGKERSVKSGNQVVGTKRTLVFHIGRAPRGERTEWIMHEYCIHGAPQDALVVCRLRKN
The conditions noted are these: protein: recombinant; tags: GST; chain copies: 2; dsDNA, one strand shown. The essentials:
as §1

The target in a further assay is T8, GST-SND1(1-203) (Arabidopsis thaliana, UniProt Q9LPI7 1-203).
T8 sequence: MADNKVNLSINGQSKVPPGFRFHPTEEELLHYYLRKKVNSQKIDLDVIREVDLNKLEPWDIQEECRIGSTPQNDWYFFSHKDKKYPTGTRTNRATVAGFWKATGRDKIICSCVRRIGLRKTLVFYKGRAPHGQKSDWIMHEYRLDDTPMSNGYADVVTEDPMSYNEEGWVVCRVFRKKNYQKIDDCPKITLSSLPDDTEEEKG
The conditions noted are these: protein: recombinant; tags: GST; chain copies: 2; dsDNA, one strand shown. Summed up:
as §1

The target of a further assay is T9, GST-VND3 NAC domain (Arabidopsis thaliana, UniProt Q9FH59 12-162).
T9 sequence: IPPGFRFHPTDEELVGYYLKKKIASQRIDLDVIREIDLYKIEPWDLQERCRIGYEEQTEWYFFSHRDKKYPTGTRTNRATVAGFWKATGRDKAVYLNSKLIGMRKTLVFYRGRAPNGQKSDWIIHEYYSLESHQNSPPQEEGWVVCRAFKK
Conditions: protein: recombinant; tags: GST; chain copies: 2; dsDNA, one strand shown. The essentials: as §1

A further assay concerns the target T10, GST-VND7 NAC domain (Arabidopsis thaliana, UniProt Q9C8W9 9-158).
T10 sequence: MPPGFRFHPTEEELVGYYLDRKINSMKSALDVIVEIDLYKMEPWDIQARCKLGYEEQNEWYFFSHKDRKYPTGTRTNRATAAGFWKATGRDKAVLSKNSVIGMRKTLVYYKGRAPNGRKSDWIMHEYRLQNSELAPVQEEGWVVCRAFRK
The conditions noted are these: protein: recombinant; tags: GST; chain copies: 2; dsDNA, one strand shown. Summed up: as §1

In the next assay the target is GST-WRKY1(266-371) (Arabidopsis thaliana, UniProt Q9SI37 266-371). The conditions noted are these: protein: recombinant; tags: GST; dsDNA, one strand shown. Summed up:
as §1

A further assay addresses T11, GST-NAP(1-166) (Arabidopsis thaliana, UniProt O49255 1-166).
T11 sequence: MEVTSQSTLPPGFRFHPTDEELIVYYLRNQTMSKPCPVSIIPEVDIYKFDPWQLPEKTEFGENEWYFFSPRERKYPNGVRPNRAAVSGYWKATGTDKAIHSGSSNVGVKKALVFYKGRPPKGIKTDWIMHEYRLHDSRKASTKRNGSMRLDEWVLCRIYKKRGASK
Conditions: protein: recombinant; tags: GST; chain copies: 2; dsDNA, one strand shown. Summed up:
as §1

Sequence of GST-WRKY1(266-371) (Q9SI37 266-371): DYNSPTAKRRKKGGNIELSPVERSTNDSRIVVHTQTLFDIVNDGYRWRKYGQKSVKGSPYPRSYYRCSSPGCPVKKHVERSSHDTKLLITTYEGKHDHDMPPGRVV
Sequence of GST-NTL6(1-168) (Q9SCK6 1-168): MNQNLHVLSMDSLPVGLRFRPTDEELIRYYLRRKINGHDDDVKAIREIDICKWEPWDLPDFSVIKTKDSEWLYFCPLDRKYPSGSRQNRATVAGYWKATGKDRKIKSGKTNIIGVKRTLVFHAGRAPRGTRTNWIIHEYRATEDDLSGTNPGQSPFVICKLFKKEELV

Take ATTACTTC: the binding signal in the assay with GST-ANAC092(1-176) is 0.31 E-score; with GST-NTL6(1-168), 0.415 E-score; with GST-ANAC019 NAC domain it was 0.168 E-score; with GST-ANAC055(1-171), 0.223 E-score; with GST-ATAF1 NAC domain, 0.176 E-score; in assay [1], 0.34 E-score. Further, the binding signal is 0.267 E-score with GST-NST2(1-184); 0.406 E-score with GST-NTL8 NAC domain; 0.347 E-score in the assay with GST-SND1(1-203); 0.208 E-score with GST-VND3 NAC domain; 0.14 E-score with GST-VND7 NAC domain; 0.097 E-score with GST-WRKY1(266-371).
In the case of GACGTAAA, the binding signal with GST-ANAC092(1-176) was found to be 0.355 E-score; with GST-ANAC019 NAC domain, 0.298 E-score; with GST-ANAC055(1-171) it was 0.256 E-score; with GST-ATAF1 NAC domain, 0.365 E-score; in assay [1], 0.399 E-score; in the assay with GST-NAP(1-166), 0.311 E-score. Besides, the binding signal was determined as 0.333 E-score with GST-NST2(1-184); 0.431 E-score with GST-SND1(1-203); 0.329 E-score with GST-VND3 NAC domain; 0.204 E-score with GST-VND7 NAC domain; 0.0785 E-score in the assay with GST-WRKY1(266-371).
Take ATAAGTAA: the binding signal with GST-ANAC092(1-176) was determined as 0.318 E-score; with GST-NTL6(1-168), 0.434 E-score; with GST-ANAC055(1-171), 0.181 E-score; with GST-ATAF1 NAC domain, 0.246 E-score; in [1], 0.363 E-score; in the assay with GST-NST2(1-184), 0.29 E-score. Moreover, the binding signal amounted to 0.167 E-score with GST-NTL8 NAC domain; 0.311 E-score with GST-SND1(1-203); 0.264 E-score with GST-VND3 NAC domain; 0.18 E-score with GST-VND7 NAC domain; 0.142 E-score in the assay with GST-WRKY1(266-371).
For AAGGAAAG, the binding signal in the assay with GST-ANAC092(1-176) was 0.261 E-score; with GST-NTL6(1-168) it was 0.398 E-score; with GST-ANAC019 NAC domain it was 0.104 E-score; in the assay with GST-ANAC055(1-171) it was 0.181 E-score; with GST-ATAF1 NAC domain, 0.0767 E-score; in assay [1], 0.186 E-score. The binding signal in the assay with GST-NST2(1-184) was 0.239 E-score; with GST-NTL8 NAC domain, 0.467 E-score; with GST-SND1(1-203), 0.262 E-score; with GST-VND3 NAC domain it was 0.0708 E-score; with GST-VND7 NAC domain, 0.117 E-score; with GST-WRKY1(266-371) it was 0.0652 E-score.
Regarding ACGGAAAC, the binding signal is 0.325 E-score with GST-ANAC092(1-176); 0.205 E-score with GST-NTL6(1-168); 0.412 E-score with GST-ANAC019 NAC domain; 0.388 E-score with GST-ANAC055(1-171); 0.209 E-score with GST-ATAF1 NAC domain; 0.345 E-score in assay [1]. Further, the binding signal with GST-NAP(1-166) was found to be 0.305 E-score; with GST-NST2(1-184) it was 0.242 E-score; in the assay with GST-NTL8 NAC domain, 0.243 E-score; with GST-SND1(1-203), 0.191 E-score; with GST-VND3 NAC domain it was 0.349 E-score; with GST-VND7 NAC domain it was 0.361 E-score.
For ACACGATA, the binding signal in the assay with GST-ANAC092(1-176) was found to be 0.38 E-score; in the assay with GST-NTL6(1-168), 0.127 E-score; with GST-ANAC019 NAC domain, 0.324 E-score; with GST-ANAC055(1-171), 0.261 E-score; in the assay with GST-ATAF1 NAC domain, 0.267 E-score; in assay [1], 0.417 E-score. In addition, the binding signal in the assay with GST-NAP(1-166) was 0.183 E-score; with GST-NST2(1-184), 0.27 E-score; with GST-SND1(1-203), 0.266 E-score; in the assay with GST-VND3 NAC domain it was 0.273 E-score; with GST-VND7 NAC domain, 0.248 E-score.
Take ACGTAACA: the binding signal with GST-ANAC092(1-176) was 0.438 E-score; in the assay with GST-NTL6(1-168) it was 0.133 E-score; with GST-ANAC019 NAC domain, 0.389 E-score; with GST-ANAC055(1-171), 0.413 E-score; with GST-ATAF1 NAC domain, 0.365 E-score; in assay [1], 0.426 E-score. Besides, the binding signal in the assay with GST-NAP(1-166) is 0.417 E-score; with GST-NST2(1-184), 0.345 E-score; with GST-NTL8 NAC domain, 0.205 E-score; in the assay with GST-SND1(1-203) it was 0.409 E-score; with GST-VND3 NAC domain, 0.41 E-score; with GST-VND7 NAC domain, 0.419 E-score.
